tested on: glycogen synthase kinase-3 (GSK3A per assay name; protocol says GSK3B); experiment: compounds binding glycogen synthase kinase-3 – biochemical, small-molecule microarray, 635 nm fluorescence, GSK3A, primary screen (AID 1103); details: fluorescence 635 nm, higher = more signal; also: the record names both GSK3A and GSK3B

Compound | composite z-score
COC(=O)[C@H](C)NC(=O)CCC1CC(OC(=O)NCCc2ccc(F)cc2)CC2(CCCC(COC(=O)NCC3CCCCC3)O2)O1 (some centres not stated) | 1.23
COc1ccc2c(c1)O[C@@H](c1cccc(C(F)(F)F)c1)[C@H](O)C2=O | 0.39
CCOC(=O)[C@H](Cc1ccccc1)NC(=O)CCC1CC(OC(=O)NCc2ccc3c(c2)OCO3)CC2(CCCC(COC(=O)NCCOc3ccccc3)O2)O1 (some centres not stated) | 1.1
CC(=O)OC[C@H]1O[C@@H](ON=C(C)C)[C@H](OC(C)=O)[C@@H](OC(C)=O)[C@@H]1OC(C)=O | -1.28
CCOC(=O)[C@H](Cc1ccccc1)NC(=O)CCC1CC(OC(=O)NCc2ccc3c(c2)OCO3)CC2(CCCC(COC(=O)NCCc3ccc(Cl)cc3)O2)O1 (some centres not stated) | 1.27
O=C1C=C[C@@H](O)[C@@H]2[C@@H]3C(=O)N(Cc4ccccc4)C(=O)[C@@H]3CC[C@@H]12 | 0.653
COC(=O)C1=C(C)N(Cc2ccccc2)C2=C3C(=O)OCC[C@@H]3[C@@](O)(C(=O)OC)C(=O)N2[C@@H]1c1ccccc1 | 0.51
CCCNC(=O)OC[C@H]1O[C@H](CCON=C[C@@H](NS(=O)(=O)c2ccc(C)cc2)[C@H](C)C=CCC(=O)OC)C=C[C@@H]1Oc1ccc(OC)cc1 | -0.54
CC=CC1=C(CO)[C@H](O)[C@H]2O[C@H]2[C@@H]1O | 0.403
COc1ccc(O[C@H]2C=C[C@@H](C#Cc3ccccc3)O[C@@H]2CO)cc1 | -0.139
COC(=O)[C@@H]1CC[C@H](C)[C@@H](c2ccc(C)cc2)N1C(=O)c1ccc(C=NOC[C@H]2O[C@H](c3ccccc3)C=C[C@@H]2Oc2ccc(OC)cc2)cc1 | -0.245
CON=C1c2cc(OC)ccc2O[C@H](c2cccc(OC)c2)[C@H]1O | 0.498
C[C@@H]1CC[C@H]2C(=O)OC(Cc3ccccc3)CN2[C@H]1c1ccc(Br)cc1 (some centres not stated) | 0.255
C=CCOCC1CN2[C@@H](CC[C@@H](C)[C@@H]2c2ccc(Br)cc2)C(=O)O1 (some centres not stated) | -0.255
COc1ccc(COC(=O)NN=C2C[C@@H](O)[C@@H](O)[C@@H]3[C@@H]4C(=O)N(Cc5ccccc5)C(=O)[C@@H]4CC[C@@H]23)cc1 | 0.256
COC(=O)[C@H](C)NC(=O)CCC1CC(OC(=O)NCCc2ccc(F)cc2)CC2(CCCC(COC(=O)NCCOc3ccccc3)O2)O1 (some centres not stated) | 1.01

Compound | composite z-score
COC(=O)[C@H](C)NC(=O)CCC1CC(OC(=O)NCCc2ccc(F)cc2)CC2(CCCC(COC(=O)NCCc3ccccc3OC)O2)O1 (some centres not stated) | 1.05
CCOC(=O)[C@H](CC(C)C)NC(=O)CCC1CC(OC(=O)NCc2ccc3c(c2)OCO3)CC2(CCCC(COC(=O)NCCC(C)C)O2)O1 (some centres not stated) | -0.322
C=C(C)C(=O)OC[C@H]1CN2[C@@H](CC[C@@H](C)[C@@H]2c2ccc(Br)cc2)C(=O)O1 | 0.179
CO[C@@H]1COC(=O)[C@H](COCc2ccccc2)NC(=O)CC=C[C@@H](C)[C@H](OC)COC(=O)[C@@H](C)NC(=O)CC=C[C@H]1C | -0.314
O=C1C[C@H](c2ccccc2)[C@H](c2ccc(Br)cc2)O1 | -0.826
CC(CCN1CCCc2nc(C)c(C)cc21)=NO[C@H](C)c1cn([C@H](CO)Cc2ccccc2)nn1 | 0.605
COC(=O)[C@@H]1CC[C@H](C)[C@@H](c2ccc(Br)cc2)N1C(=O)C(F)(F)F | -0.657
CC(CCN1CCCc2nc(C)c(C)cc21)=NOC[C@@H](O)COCc1ccco1 | 1.22
C#CCCCON=C1C[C@@H](O)[C@@H](O)[C@@H]2[C@@H]3C(=O)N([C@@H](C)c4ccccc4)C(=O)[C@@H]3CC[C@@H]12 | -0.521
O=C1C2=CC[C@H]3C(=O)N(Cc4ccccc4)C(=O)[C@H]3[C@H]2[C@H](O)[C@@H]2O[C@H]12 | -0.569
CC(CCC(=O)OC[C@H]1O[C@H](C#Cc2ccccc2)C=C[C@@H]1Oc1ccc(C)cc1)=NOC(C)CN1CCCCc2nc(C)c(C)cc21 (some centres not stated) | -0.555
CCOC(=O)NN=C1C[C@@H](O)[C@@H](O)[C@@H]2[C@@H]3C(=O)N(CC)C(=O)[C@@H]3CC[C@H]12 | -0.256
CON=C(C)CCN1CCCCc2nc(C)c(C)cc21 | 0.213
CO[C@@H](C1CCCCC1)[C@@H](C)[C@H](OCc1cccc(Br)c1)[C@@H](C)CO | -0.314
O=C1CCCC=C1C(O)COCc1ccccc1 (configuration not stated) | -1.62
C=CC[C@@H]1C=C[C@H](ON=CC[C@@H]2C=C[C@H](OC(C)=O)[C@@H](COC(C)=O)O2)[C@@H](CO)O1 | 0.765

Source: PubChem BioAssay
